The source made the active and inactive calls. Unless noted, how the calls were made is not given here.
Columns and labels:
[1] = tested on: Wnt5a (protein binding on small-molecule microarray); test: Wnt5a binders on small-molecule microarray, primary screen, biophysical, 635/667 nm fluorescence (AID 1142); conditions: 635 nm fluorescence, higher = more signal;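 further: fluorescence read at 667 nm with signal to noise per printed feature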
[2] = cell viability in Huh7 cells, primary screen, cytotoxicity control for HCV replication inhibitor project, CellTiter-Glo luminescence, basal, 48 h (AID 1143); conditions: Huh7 HCV replicon, higher = more signal, called active from +8 up or from −8 down;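 further: Huh7 hepatoma cells carrying a hepatitis C replication reporter with no stimulus; test concentration not given here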
[3] = P. aeruginosa biofilm formation inhibitors, primary screen, PAO1 strain, BacTiter-Glo luminescence, LB-PBS (AID 1144); conditions: 12 h, higher = more signal
[4] = CREB reporter modulators without forskolin, primary screen, cell-based, PC12, CRE-LacZ reporter, unstimulated (AID 1145); conditions: no forskolin, luminescence, 4.5 h, higher = more signal, called active from +8 up or from −8 down
[5] = CREB reporter modulators under forskolin, primary screen, cell-based, PC12, CRE-LacZ reporter, forskolin-stimulated (AID 1146); conditions: luminescence, 4.5 h, higher = more signal, called active from +8 up or from −8 down;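 further: PC12 cells with 6xCRE LacZ reporter stimulated by forskolin 10 µM; beta-galactosidase reporter signal reflecting CREB driven transcription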
[6] = target: Streptavidin (Streptomyces avidinii) (UniProt P22629); test: streptavidin binders on small-molecule microarray, primary screen, artefact control for SMM compound annotation, biophysical, 635/667 nm fluorescence (AID 1147); conditions: streptavidin binding, higher = more signal;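 further: signal reflects streptavidin binding to arrayed compounds as a control protein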
Streptavidin (Streptomyces avidinii), sequence (P22629 whole entry, looked up): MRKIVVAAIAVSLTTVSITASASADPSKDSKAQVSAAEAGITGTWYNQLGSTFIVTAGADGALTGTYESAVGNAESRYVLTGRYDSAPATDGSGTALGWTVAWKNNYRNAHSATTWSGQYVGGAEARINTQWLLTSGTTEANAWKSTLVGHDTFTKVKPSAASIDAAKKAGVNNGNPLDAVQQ

[7] = small-molecule binders of probe aInhba, primary screen, biochemical, small-molecule microarray, 635/667 nm fluorescence (AID 1148); conditions: higher = more signal;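 further: score merges 667nm spot fluorescence with signal-to-noise for antibody binding to printed compounds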
[8] = target: Torsin-1A (Homo sapiens) (UniProt O14656); test: torsin A binders from cell lysate, primary screen, small-molecule microarray, wild-type, 635/667 nm (AID 1149); conditions: COS7 hTOR1A-WT lysate, 635 nm fluorescence, higher = more signal
Torsin-1A (Homo sapiens), sequence (O14656 whole entry, looked up): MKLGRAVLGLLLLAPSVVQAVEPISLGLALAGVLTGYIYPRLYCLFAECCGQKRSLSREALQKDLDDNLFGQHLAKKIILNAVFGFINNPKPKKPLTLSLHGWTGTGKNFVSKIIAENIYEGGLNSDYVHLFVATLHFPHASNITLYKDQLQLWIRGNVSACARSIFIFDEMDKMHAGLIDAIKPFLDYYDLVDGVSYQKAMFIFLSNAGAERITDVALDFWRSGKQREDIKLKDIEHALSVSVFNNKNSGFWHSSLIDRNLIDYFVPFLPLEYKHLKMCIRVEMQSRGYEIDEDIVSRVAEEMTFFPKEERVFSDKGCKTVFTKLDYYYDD

[9] = target: Torsin-1A (Homo sapiens) (UniProt O14656); test: small-molecule binders of mutant TOR1A in lysate, primary screen, cell lysate, small-molecule microarray, COS7 lysate, 635/667 nm fluorescence (AID 1150); conditions: COS7 hTOR1A mutant lysate, 635 nm fluorescence, higher = more signal;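 further: score pools 667 nm emission and signal to noise measuring lysate protein binding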
[10] = tested on: Sonic hedgehog protein (Shh); test: small-molecule binders of Shh protein, primary screen, biochemical, small-molecule microarray, 635/667 nm fluorescence (AID 1151); conditions: small-molecule microarray binding, 635 nm fluorescence; higher = more signal;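 further: Shh protein binding to compounds spotted on small-molecule microarray slides; score combines spot fluorescence intensity with signal-to-noise across triplicate slides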
[11] = E. coli DRC41 culture turbidity changes, primary screen, E. coli filamentation inducer project, strain DRC41, OD650, 48 h (AID 1152);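 further: E. coli MC1000 strain DRC41 lacking acrAB efflux pump and sulA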; conditions: E. coli DRC41 (acrAB sulA), higher = more signal, called active from +8 up or from −8 down
[12] = small-molecule binders of probe aLefty1, primary screen, biochemical, small-molecule microarray, 635/667 nm fluorescence (AID 1153); conditions: higher = more signal;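 further: score merges spot fluorescence with signal-to-noise ratio from the scanned slide images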
[13] = PSAC antagonists in infected red cells, primary screen, cell-based, P. falciparum Indochina, OD700, 1 h (AID 1154); conditions: P. falciparum Indochina infected RBC osmotic lysis, higher = more signal, called active from +8 up or from −8 down
[14] = PSAC antagonists in infected red cells, primary screen, cell-based, P. falciparum Indochina, OD700, 2 h (AID 1155);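 further: lysis reports solute entry through the parasite surface anion channel PSAC; channel blockers reduce lysis of infected cells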; conditions: P. falciparum Indochina infected erythrocytes, osmotic lysis OD700; higher = more signal, called active from +8 up or from −8 down
[15] = osmotic lysis modulators in infected erythrocytes, primary screen, PSAC antagonist project, cell-based, P. falciparum Indochina, OD700, 3 h (AID 1156); conditions: higher = more signal, called active from +8 up or from −8 down
[16] = PSAC antagonists in infected red cells, primary screen, cell-based, P. falciparum Indochina, OD700, 18 h (AID 1157); conditions: P. falciparum Indochina infected erythrocytes, osmotic lysis OD700, 18 h; higher = more signal, called active from +8 up or from −8 down
[17] = modulators of S6 phosphorylation in cells, primary screen, cell-based, A549, cytoblot, luminescence, serum-stimulated (AID 1158); conditions: A549 phospho-S6 cytoblot, 5 h, higher = more signal;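 further: serum-stimulated A549 lung adenocarcinoma cells; signal is phosphorylated S6 detected by cytoblot immunostaining with HRP secondary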
[18] = target: NADPH oxidase 2 (Homo sapiens) (UniProt P04839); test: NOX2-dependent H2O2 signal modulators, primary screen, NOX inhibitor project, cell-based, HEK293-NOX2, PMA-stimulated, Amplex Red fluorescence (AID 1159); conditions: 45 min, higher = more signal, called active from +8 up or from −8 down; further: test concentration not given here
NADPH oxidase 2 (Homo sapiens), sequence (P04839 whole entry, looked up): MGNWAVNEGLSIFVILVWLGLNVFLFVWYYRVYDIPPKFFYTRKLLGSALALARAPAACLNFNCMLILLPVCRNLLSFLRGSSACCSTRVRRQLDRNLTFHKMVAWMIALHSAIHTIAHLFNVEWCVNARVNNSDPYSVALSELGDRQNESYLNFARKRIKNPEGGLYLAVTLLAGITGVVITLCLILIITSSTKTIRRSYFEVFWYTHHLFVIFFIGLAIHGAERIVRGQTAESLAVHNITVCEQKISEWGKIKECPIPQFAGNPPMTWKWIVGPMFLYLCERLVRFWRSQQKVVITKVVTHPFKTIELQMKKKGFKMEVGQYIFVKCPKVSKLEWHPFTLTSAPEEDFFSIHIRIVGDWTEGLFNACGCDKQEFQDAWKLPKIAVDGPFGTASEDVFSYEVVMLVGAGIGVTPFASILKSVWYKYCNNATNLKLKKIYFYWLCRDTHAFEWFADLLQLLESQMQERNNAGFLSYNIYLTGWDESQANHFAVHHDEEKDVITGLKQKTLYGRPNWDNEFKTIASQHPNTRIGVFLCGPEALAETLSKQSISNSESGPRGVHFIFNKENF

[19] = target: NADPH oxidase 4 (Homo sapiens) (UniProt Q9NPH5); test: NOX4-dependent H2O2 signal modulators, primary screen, NOX inhibitor project, cell-based, HEK293-NOX4, tetracycline-induced, Amplex Red fluorescence (AID 1160); conditions: 45 min, higher = more signal, called active from +8 up or from −8 down
NADPH oxidase 4 (Homo sapiens), sequence (Q9NPH5 whole entry, looked up): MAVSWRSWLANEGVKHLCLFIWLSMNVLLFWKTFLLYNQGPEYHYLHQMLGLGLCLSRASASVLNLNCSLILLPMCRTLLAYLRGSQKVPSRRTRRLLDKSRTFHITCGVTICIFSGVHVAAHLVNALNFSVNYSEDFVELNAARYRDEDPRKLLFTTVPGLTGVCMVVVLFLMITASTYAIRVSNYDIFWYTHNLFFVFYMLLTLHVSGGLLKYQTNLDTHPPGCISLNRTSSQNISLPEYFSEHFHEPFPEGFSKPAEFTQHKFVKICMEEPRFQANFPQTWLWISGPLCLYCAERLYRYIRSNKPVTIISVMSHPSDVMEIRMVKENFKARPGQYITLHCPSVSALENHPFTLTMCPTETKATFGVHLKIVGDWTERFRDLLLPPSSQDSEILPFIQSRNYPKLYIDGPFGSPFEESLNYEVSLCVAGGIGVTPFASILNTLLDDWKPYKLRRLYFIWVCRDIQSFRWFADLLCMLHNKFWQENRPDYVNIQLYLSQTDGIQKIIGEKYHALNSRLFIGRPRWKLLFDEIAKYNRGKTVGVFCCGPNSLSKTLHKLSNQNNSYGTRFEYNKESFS

[20] = target: NADPH oxidase 5 (Homo sapiens) (UniProt Q96PH1); test: NOX5-dependent H2O2 signal modulators, primary screen, NOX inhibitor project, cell-based, HEK293-NOX5, Amplex Red fluorescence (AID 1161); conditions: HEK293-NOX5, ionomycin, 45 min, higher = more signal
NADPH oxidase 5 (Homo sapiens), sequence (Q96PH1 whole entry, looked up): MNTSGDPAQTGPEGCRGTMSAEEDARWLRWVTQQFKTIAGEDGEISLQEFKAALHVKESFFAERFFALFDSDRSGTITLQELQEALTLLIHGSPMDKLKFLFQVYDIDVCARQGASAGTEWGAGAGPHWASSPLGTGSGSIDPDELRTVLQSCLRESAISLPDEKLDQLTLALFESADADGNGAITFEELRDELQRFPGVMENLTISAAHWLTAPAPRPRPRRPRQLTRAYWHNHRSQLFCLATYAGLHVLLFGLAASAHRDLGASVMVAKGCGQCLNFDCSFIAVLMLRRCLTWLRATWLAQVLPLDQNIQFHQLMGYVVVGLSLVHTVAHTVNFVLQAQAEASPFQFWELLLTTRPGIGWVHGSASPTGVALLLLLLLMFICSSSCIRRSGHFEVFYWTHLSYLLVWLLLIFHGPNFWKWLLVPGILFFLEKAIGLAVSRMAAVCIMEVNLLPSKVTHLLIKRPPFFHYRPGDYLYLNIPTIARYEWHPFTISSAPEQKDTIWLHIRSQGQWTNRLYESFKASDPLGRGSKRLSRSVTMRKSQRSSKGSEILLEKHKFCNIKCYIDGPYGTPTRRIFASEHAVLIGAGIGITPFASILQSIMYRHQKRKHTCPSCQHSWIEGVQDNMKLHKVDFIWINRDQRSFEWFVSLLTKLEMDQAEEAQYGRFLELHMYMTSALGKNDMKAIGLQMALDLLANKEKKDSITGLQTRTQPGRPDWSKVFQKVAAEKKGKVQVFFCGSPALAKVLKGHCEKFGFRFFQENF

Row | Structure (SMILES) | composite z-score [1] | z-score [2] | z-score [3] | z-score [4] | z-score [5] | composite z-score [6] | composite z-score [7] | composite z-score [8] | composite z-score [9] | composite z-score [10] | z-score [11] | composite z-score [12] | z-score [13] | z-score [14] | z-score [15] | z-score [16] | z-score [17] | z-score [18] | z-score [19] | z-score [20]
1 | C=CCOC(=O)[C@H]1[C@@H]2C(=O)O[C@@H](c3ccccc3)[C@@H](c3ccccc3)N2[C@@H](c2ccc(OCCOC(=O)[C@@H]3C[C@@H]4C(=O)N[C@@H](CCCC[N+](C)(C)C)C(=O)N4[C@@H]3c3ccc(O)cc3)cc2)[C@]12C(=O)Nc1ccccc12 | 0.444 | -2.47 (inactive) | -1.19 (inactive) | -1.07 (inactive) | -1.48 (inactive) | -0.0862 | -0.0494 | 1.67 | 1.23 | 2.06 | 0.443 (inactive) | 0.0104 | -0.906 (inactive) | -0.689 (inactive) | 4.3 (inactive) | -1.58 (inactive) | 1.28 | 2.42 (inactive) | 0.568 (inactive) | 1.41
2 | C=CCOC(=O)[C@@H]1[C@H]2C(=O)O[C@H](c3ccccc3)[C@H](c3ccccc3)N2[C@H](c2ccc(OCCOC(=O)[C@@H]3C[C@@H]4C(=O)N5CCC[C@H]5C(=O)N4[C@@H]3c3ccc(O)cc3)cc2)[C@@]12C(=O)Nc1ccc(I)cc12 | 0.0017 | -1.51 (inactive) | -1.72 (inactive) | -1.48 (inactive) | -1.75 (inactive) | 1.11 | -0.101 | 0.711 | 0.878 | 1.82 | 2.52 (inactive) | 0.365 | 2.19 (inactive) | 0.727 (inactive) | 2.43 (inactive) | -1.31 (inactive) | 3.17 | 1.32 (inactive) | 0.808 (inactive) | 1.69
3 | COC(=O)[C@@]1(Cc2ccc(OC)cc2)[C@H]2c3cc(C(=O)N4CCCC4)n(Cc4ccsc4Br)c3C[C@H]2CN1C(=O)c1ccccc1 | 0.0185 | -3.29 (inactive) | 0.674 (inactive) | 1.72 (inactive) | 46.9 (active) | 0.161 | 0.19 | -0.34 | 0.185 | -0.658 | -0.68 (inactive) | 0.0429 | 0.538 (inactive) | -0.155 (inactive) | 0.0114 (inactive) | 0.469 (inactive) | 0.0613 | 0.289 (inactive) | -0.137 (inactive) | -1.24
4 | O=C1NCC(=O)N2[C@@H]1C[C@@H](C(=O)O)[C@H]2c1cccc(OCCO)c1 | 2.26 | -0.095 (inactive) | 4.41 (inactive) | 0.822 (inactive) | -0.393 (inactive) | 2.8 | 2.16 | 3.24 | 3.69 | 1.63 | 0.0481 (inactive) | 3.14 | 2.24 (inactive) | 1.34 (inactive) | -1.22 (inactive) | 0.572 (inactive) | 0.863 | 0.313 (inactive) | 0.281 (inactive) | 1.62
5 | COCCn1c(C(=O)N2CCCC2)cc2c1C[C@H]1CN(C(=O)c3ccccc3)[C@@](Cc3ccc(F)cc3)(C(=O)OC)[C@@H]21 | 0.45 | -1.37 (inactive) | -0.727 (inactive) | -0.568 (inactive) | -0.442 (inactive) | 1.8 | -0.0931 | 1.42 | 2.2 | -0.554 | -1.33 (inactive) | 0.237 | 1.15 (inactive) | 0.137 (inactive) | 2.62 (inactive) | 0.642 (inactive) | -0.0267 | 0.236 (inactive) | 0.191 (inactive) | -4.43
6 | COC(=O)[C@@]1(Cc2ccc(OC)cc2)[C@H]2c3cc(C(=O)N4CCCC4)n(Cc4ccccc4)c3C[C@H]2CN1C(=O)c1ccccc1 | 2.34 | -2.68 (inactive) | 0.888 (inactive) | 0.194 (inactive) | -0.754 (inactive) | 2.04 | 1.76 | -0.0218 | 0.107 | -0.442 | -1.49 (inactive) | 2.19 | 2.81 (inactive) | 0.496 (inactive) | 0.748 (inactive) | 0.69 (inactive) | -0.378 | -0.0412 (inactive) | -0.857 (inactive) | -3.04
7 | Cc1ccc(S[C@]2(C(=O)NCC(F)(F)F)CC(=O)N(C(C)C)[C@@H]2c2ccc(CO)cc2I)cc1 | 0.0446 | -1.53 (inactive) | 0.111 (inactive) | 0.118 (inactive) | 0.725 (inactive) | -0.563 | -0.128 | -0.846 | -0.474 | -0.594 | 0.302 (inactive) | 0.108 | 4.6 (inactive) | 0.383 (inactive) | 0.24 (inactive) | 0.548 (inactive) | 0.303 | 1.81 (inactive) | -2.38 (inactive) | 1.5
8 | COC(=O)[C@@]1(Cc2ccc(OC)cc2)[C@H]2c3cc(C(=O)N4CCCC4)n(Cc4ccc(OC)c(OC)c4)c3C[C@H]2CN1C(=O)c1ccccc1 | 0.753 | -2.2 (inactive) | -0.139 (inactive) | 0.959 (inactive) | -0.265 (inactive) | 2.03 | 0.955 | 0.201 | 0.695 | 0.464 | -1.08 (inactive) | 1.61 | 4.08 (inactive) | 0.81 (inactive) | 1.92 (inactive) | 0.91 (inactive) | 0.0413 | 0.555 (inactive) | 0.235 (inactive) | -3.23
9 | COC(=O)c1c(CC[C@@H](CO)NC(=O)N[C@H](Cn2cc(Cc3ccccc3)nn2)C(C)C)oc(C(C)=O)c1C(=O)OC | 0.367 | -2.8 (inactive) | -0.973 (inactive) | 0.904 (inactive) | -1.21 (inactive) | -0.166 | -0.0759 | -0.372 | 0.882 | 2.1 | 0.618 (inactive) | -0.101 | 1.62 (inactive) | -0.452 (inactive) | 0.695 (inactive) | -0.177 (inactive) | 1.53 | -3.91 (inactive) | -1.31 (inactive) | 0.197
